Experimental data taken from PubChem BioAssay AID1159580 (chemical genetic matrix, 2015).
Among all 5,500 compounds or so, about 2,000 (36%) were called active. Another 18% or so got no clear call; they are omitted. Rule as the data show it: active = normalized growth mostly below about 0.91 (no sharp cut-off); inconclusive = no clear call, values can overlap the other calls; inactive = mostly above about 0.92. Some of the results follow.

Assay: chemical genetic growth profiling, strain panel (AID 1159580);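 also: tested at 20 µM; growth read once vehicle control cultures reached saturation at 30 °C; 1 = growth at the plate median or of vehicle wells; lower values mean less growth of the strain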
Settings: S. cerevisiae deletion strains, growth OD

Measured: normalized growth

COc1ccc(Oc2ccc([N+](=O)[O-])cc2C(=O)O/N=C(/N)c2ccc(C(F)(F)F)cc2)cc1
inactive: locus YAR019C, strain CDC15, stronger effect = lower value 1 | locus YBL105C, strain PKC1, stronger effect = lower value 0.991 | locus YBR135W, strain CKS1, stronger effect = lower value 0.991 | locus YBR136W, strain MEC1, stronger effect = lower value 0.996 | locus YBR160W, strain CDC28, stronger effect = lower value 0.997 | locus YDL017W, strain CDC7, stronger effect = lower value 1 | locus YDL028C, strain MPS1, stronger effect = lower value 1 | locus YDL101C, strain DUN1, stronger effect = lower value 0.988 | locus YDL108W, strain KIN28, stronger effect = lower value 0.99 | locus YDL132W, strain cdc53, stronger effect = lower value 0.982 | locus YDL214C, strain PRR2, stronger effect = lower value 1.01 | locus YDR052C, strain DBF4, stronger effect = lower value 1 | locus YDR054C, strain cdc34, stronger effect = lower value 0.99 | locus YDR226W, strain ADK1, stronger effect = lower value 0.987 | locus YDR477W, strain SNF1, stronger effect = lower value 0.999 | locus YER123W, strain YCK3, stronger effect = lower value 0.983 | locus YER133W, strain GLC7, stronger effect = lower value 1 | locus YFL009W, strain cdc4, stronger effect = lower value 0.998 | locus YFL029C, strain CAK1, stronger effect = lower value 1 | locus YFR003C, strain YPI1, stronger effect = lower value 1.01 | locus YFR019W, strain FAB1, stronger effect = lower value 1 | locus YFR028C, strain CDC14, stronger effect = lower value 0.998 | locus YGR040W, strain KSS1, stronger effect = lower value 1 | locus YGR052W, strain FMP48, stronger effect = lower value 1.01 | locus YGR092W, strain DBF2, stronger effect = lower value 1.03 | locus YHR030C, strain SLT2, stronger effect = lower value 0.92 | locus YHR079C, strain IRE1, stronger effect = lower value 1 | locus YHR082C, strain KSP1, stronger effect = lower value 1.11 | locus YHR205W, strain SCH9, stronger effect = lower value 0.991 | locus YIL147C, strain SLN1, stronger effect = lower value 1 | locus YJL095W, strain BCK1, stronger effect = lower value 1 | locus YJL128C, strain PBS2, stronger effect = lower value 0.957 | locus YJL157C, strain FAR1, stronger effect = lower value 1.02 | locus YJR016C, strain ILV3, stronger effect = lower value 1 | locus YJR066W, strain TOR1 (second series), stronger effect = lower value 0.964 | locus YJR066W, strain TOR1, stronger effect = lower value 1.07 | locus YKL048C, strain ELM1, stronger effect = lower value 0.995 | locus YKL067W, strain YNK1, stronger effect = lower value 0.999 | locus YKL101W, strain HSL1, stronger effect = lower value 0.998 | locus YKL193C, strain SDS22, stronger effect = lower value 1 | locus YKL203C, strain TOR2, stronger effect = lower value 1.03 | locus YLR113W, strain HOG1, stronger effect = lower value 0.919 | locus YLR133W, strain CKI1, stronger effect = lower value 1.01 | locus YLR403W, strain SFP1, stronger effect = lower value 1.01 | locus YML070W, strain DAK1, stronger effect = lower value 1.01 | locus YMR001C, strain CDC5, stronger effect = lower value 1.01 | locus YMR205C, strain PFK2 (second series), stronger effect = lower value 0.989 | locus YMR277W, strain FCP1, stronger effect = lower value 1.01 | locus YNL006W, strain LST8, stronger effect = lower value 1 | locus YNL020C, strain ARK1, stronger effect = lower value 1.02 | locus YNL161W, strain CBK1, stronger effect = lower value 0.994 | locus YNL183C, strain NPR1, stronger effect = lower value 1.04 | locus YNL207W, strain RIO2, stronger effect = lower value 1 | locus YNL222W, strain SSU72, stronger effect = lower value 0.997 | locus YNL307C, strain MCK1 (second series), stronger effect = lower value 1 | locus YOL078W, strain AVO1, stronger effect = lower value 1 | locus YOL136C, strain PFK27, stronger effect = lower value 1.01 | locus YOR061W, strain CKA2, stronger effect = lower value 1.01 | locus YOR119C, strain RIO1, stronger effect = lower value 1.06 | locus YOR231W, strain MKK1, stronger effect = lower value 0.985 | locus YOR329C, strain SCD5, stronger effect = lower value 1 | locus YPL031C, strain PHO85, stronger effect = lower value 0.988 | locus YPL153C, strain RAD53, stronger effect = lower value 0.995 | locus YPL204W, strain HRR25, stronger effect = lower value 1.01 | locus YPL209C, strain IPL1, stronger effect = lower value 1 | locus YPL256C, strain CLN2, stronger effect = lower value 0.927 | locus YPR025C, strain CCL1, stronger effect = lower value 0.999 | locus YPR106W, strain ISR1, stronger effect = lower value 0.993 | locus YPR111W, strain DBF20, stronger effect = lower value 0.986 | strain NNK1, stronger effect = lower value 0.982 | strain TSCII, stronger effect = lower value 1
